Test results as given in PubChem BioAssay AID1835 (Johns Hopkins Ion Channel Center, 2009).
The campaign covered roughly 2,400 compounds. About 750 (31%) were called active.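 How the source made its calls: active means median signal gain over dofetilide-blocked control wells reaching their mean plus 3 SD, so readout 1 at least 0; inactive means the rest.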 Some of the results follow. Where a SMILES comes first, the peptide text is derived from it. The star is where a group is joined. Cbz = O=C(OCc1ccccc1)*

target: Voltage-gated inwardly rectifying potassium channel KCNH2 (Homo sapiens) (UniProt Q12809); assay: hERG protection against dofetilide inhibition, confirmation, cell-based, thallium flux, duplicate retest, dofetilide IC70 (AID 1835); conditions: hERG cell line, FluxOR thallium flux, dofetilide-blocked; at 10 µM; active compounds read high
Sequence (Q12809 whole entry, looked up): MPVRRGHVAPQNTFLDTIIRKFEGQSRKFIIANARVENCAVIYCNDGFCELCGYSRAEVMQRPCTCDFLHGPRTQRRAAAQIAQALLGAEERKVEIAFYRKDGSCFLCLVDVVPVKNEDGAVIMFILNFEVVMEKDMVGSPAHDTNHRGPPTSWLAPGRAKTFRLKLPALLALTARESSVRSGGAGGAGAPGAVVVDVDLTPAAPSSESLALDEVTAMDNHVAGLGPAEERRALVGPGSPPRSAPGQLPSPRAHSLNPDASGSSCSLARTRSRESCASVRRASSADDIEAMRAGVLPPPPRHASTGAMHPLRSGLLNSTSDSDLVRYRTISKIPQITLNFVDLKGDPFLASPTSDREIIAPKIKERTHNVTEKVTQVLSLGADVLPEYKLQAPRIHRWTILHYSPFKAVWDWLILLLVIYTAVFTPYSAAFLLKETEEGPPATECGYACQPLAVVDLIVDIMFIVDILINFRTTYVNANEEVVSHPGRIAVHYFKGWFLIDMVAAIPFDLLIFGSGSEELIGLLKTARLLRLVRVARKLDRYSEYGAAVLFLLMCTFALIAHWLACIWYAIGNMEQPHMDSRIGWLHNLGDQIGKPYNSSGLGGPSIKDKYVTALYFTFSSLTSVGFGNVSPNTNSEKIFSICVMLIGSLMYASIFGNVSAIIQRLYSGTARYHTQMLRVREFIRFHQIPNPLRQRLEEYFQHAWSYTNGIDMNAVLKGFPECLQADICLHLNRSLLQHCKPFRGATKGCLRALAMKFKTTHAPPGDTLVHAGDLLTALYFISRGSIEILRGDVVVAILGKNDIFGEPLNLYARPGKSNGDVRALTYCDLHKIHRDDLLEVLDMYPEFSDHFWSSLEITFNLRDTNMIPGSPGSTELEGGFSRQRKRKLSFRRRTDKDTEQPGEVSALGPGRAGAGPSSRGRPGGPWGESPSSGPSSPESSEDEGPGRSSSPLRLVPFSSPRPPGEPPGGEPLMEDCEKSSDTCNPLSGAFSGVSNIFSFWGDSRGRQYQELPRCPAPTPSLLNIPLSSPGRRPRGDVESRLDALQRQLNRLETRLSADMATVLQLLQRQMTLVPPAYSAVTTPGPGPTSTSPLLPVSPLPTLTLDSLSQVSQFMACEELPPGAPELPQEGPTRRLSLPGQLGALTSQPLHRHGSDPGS

How did the activity increase over dofetilide control, less the hit threshold turn out when `COc1ccc(-c2nc3ccc(C(=O)NCC(OC)OC)cc3nc2-c2ccc(OC)c(OC)c2)cc1OC` was run?
Its activity increase over dofetilide control, less the hit threshold is -14% (inactive).

`N=C1S/C(=C\c2ccco2)C(=O)N1c1nccs1` was tested. Which activity increase over dofetilide control, less the hit threshold did it give?
The activity increase over dofetilide control, less the hit threshold was -24% (inactive).

Which activity increase over dofetilide control, less the hit threshold does the source give for `Cc1ccc(-n2c(=O)c3cc4c(=O)n(-c5ccc(C)c(C)c5)c(=O)c4c(C(=O)c4ccc(C(=O)O)cc4)c3c2=O)cc1C` here?
Its activity increase over dofetilide control, less the hit threshold is -8% (inactive).

With `CCc1ccccc1NC(=O)CC1CS(=O)(=O)CC1CC(=O)Nc1ccccc1CC` (centres undefined) as the compound, how does the activity increase over dofetilide control, less the hit threshold read?
Its activity increase over dofetilide control, less the hit threshold is -4% (inactive).

For `CC1Cc2cc(S(=O)(=O)NCc3ccccc3)ccc2N1C(=O)C1CCC1` (centres undefined), which activity increase over dofetilide control, less the hit threshold is on record?
Its activity increase over dofetilide control, less the hit threshold is -22% (inactive).

For `COc1ccc(NC(=O)C(=O)NNC(=O)C(C)Oc2ccc(Cl)cc2Cl)cc1` (centres undefined), which activity increase over dofetilide control, less the hit threshold is on record?
Its activity increase over dofetilide control, less the hit threshold is 59% (active).

`COc1cc(OC)cc(C(=O)OCC(=O)N(C)c2ccccc2)c1` was tested. Which activity increase over dofetilide control, less the hit threshold did it give?
The activity increase over dofetilide control, less the hit threshold was -9% (inactive).

With `Cc1cc(C)cc(NC(=O)N2CCCC2C(=O)Nc2ccc(-n3cnnn3)c(C)c2)c1` (centres undefined) as the compound, how does the activity increase over dofetilide control, less the hit threshold read?
Its activity increase over dofetilide control, less the hit threshold is -28% (inactive).

For `Cc1ccc(NC(=O)COc2cccnc2[N+](=O)[O-])cc1S(=O)(=O)N1CCOCC1`, which activity increase over dofetilide control, less the hit threshold is on record?
Its activity increase over dofetilide control, less the hit threshold is -24% (inactive).

With `O=C(Nc1nc2c(F)cc(F)cc2s1)C1COc2ccccc2O1` (centres undefined) as the compound, how does the activity increase over dofetilide control, less the hit threshold read?
The activity increase over dofetilide control, less the hit threshold was -6% (inactive).

How did the activity increase over dofetilide control, less the hit threshold turn out when `CN(Cc1ccccc1)C(=O)CCc1ccccc1` was run?
The activity increase over dofetilide control, less the hit threshold was 12% (active).

With `O=c1oc2ccccc2c(Cl)c1CN1CCCCC1` as the compound, how does the activity increase over dofetilide control, less the hit threshold read?
The activity increase over dofetilide control, less the hit threshold was 2% (active).

How did the activity increase over dofetilide control, less the hit threshold turn out when `CCN(CC)c1ccc(NC(=S)NC(=O)c2ccco2)cc1` was run?
Its activity increase over dofetilide control, less the hit threshold is 48% (active).

How did the activity increase over dofetilide control, less the hit threshold turn out when `Cc1nc(-c2cc(C#N)c(Sc3ccc(Cl)cc3Cl)nc2C)cs1` was run?
The activity increase over dofetilide control, less the hit threshold was -4% (inactive).

`C/C(=N\NC(=O)c1cc2ccccc2cc1O)c1ccc(C)o1` was tested. Which activity increase over dofetilide control, less the hit threshold did it give?
The activity increase over dofetilide control, less the hit threshold was 50% (active).

For `O=c1cc(O)c2sc(Nc3ccc(F)c(Cl)c3)nc2[nH]1`, which activity increase over dofetilide control, less the hit threshold is on record?
Its activity increase over dofetilide control, less the hit threshold is -15% (inactive).

With `Fc1ccc2c(c1)C(c1ccncc1)=NNC(c1cccnc1)=N2` as the compound, how does the activity increase over dofetilide control, less the hit threshold read?
Its activity increase over dofetilide control, less the hit threshold is -13% (inactive).

For `CCn1ccnc1CN1CCCC(CO)(Cc2cccc(OC)c2)C1` (centres undefined), which activity increase over dofetilide control, less the hit threshold is on record?
Its activity increase over dofetilide control, less the hit threshold is -11% (inactive).

For `COc1ccc(C(=O)NC(=S)N2CCC(C)CC2)cc1`, which activity increase over dofetilide control, less the hit threshold is on record?
Its activity increase over dofetilide control, less the hit threshold is -11% (inactive).

`CCCOc1ccc(CN(CCC#N)C(=S)NC(=O)c2ccccc2)cc1` was tested. Which activity increase over dofetilide control, less the hit threshold did it give?
Its activity increase over dofetilide control, less the hit threshold is 9% (active).

For `CC(C)c1ccc2c(c1)c(SC(C)(C)C)c(CC(C)(C)C(=O)O)n2Cc1ccc(Cl)cc1`, which activity increase over dofetilide control, less the hit threshold is on record?
Its activity increase over dofetilide control, less the hit threshold is -9% (inactive).

How did the activity increase over dofetilide control, less the hit threshold turn out when `Cc1cc(=O)oc2cc(OCC(=O)OCC(=O)NC(C)C)ccc12` was run?
Its activity increase over dofetilide control, less the hit threshold is -22% (inactive).

For `CCOC(=O)c1c(CC(C)C)csc1NC(=O)c1ccccc1C(=O)O`, which activity increase over dofetilide control, less the hit threshold is on record?
The activity increase over dofetilide control, less the hit threshold was -13% (inactive).

How did the activity increase over dofetilide control, less the hit threshold turn out when `CCCOc1ccc(C2NC(=S)NC(c3ccccc3)=C2C(=O)Nc2ccc(C)cc2)cc1OC` (centres undefined) was run?
The activity increase over dofetilide control, less the hit threshold was -5% (inactive).

Which activity increase over dofetilide control, less the hit threshold does the source give for `CCC(C)NC(=O)Cn1nc(C(F)(F)F)c2c1CCCC2` (centres undefined) here?
Its activity increase over dofetilide control, less the hit threshold is -7% (inactive).

`O=C(NC1CCCCC1)c1ccc(COCC(F)(F)F)o1` was tested. Which activity increase over dofetilide control, less the hit threshold did it give?
Its activity increase over dofetilide control, less the hit threshold is -5% (inactive).

For `COCCn1nnnc1C(c1ccc(C(F)(F)F)cc1)N1CCOCC1` (centres undefined), which activity increase over dofetilide control, less the hit threshold is on record?
Its activity increase over dofetilide control, less the hit threshold is -20% (inactive).

For `Cc1nnc(NC(=O)CN2CCN(Cc3ccc(F)cc3Cl)CC2)s1`, which activity increase over dofetilide control, less the hit threshold is on record?
The activity increase over dofetilide control, less the hit threshold was -17% (inactive).

Which activity increase over dofetilide control, less the hit threshold does the source give for `Cn1c(=O)c2c(ncn2CC(=O)OCc2ccccc2)n(C)c1=O` here?
Its activity increase over dofetilide control, less the hit threshold is -11% (inactive).

With `CCCNc1c(NS(=O)(=O)c2cccc(C#N)c2)c(=O)oc2ccccc12` as the compound, how does the activity increase over dofetilide control, less the hit threshold read?
Its activity increase over dofetilide control, less the hit threshold is -6% (inactive).

Which activity increase over dofetilide control, less the hit threshold does the source give for `CCOC(=O)c1c(N2C(=O)Nc3ccccc3N2O)n[nH]c1-c1cccc(Cl)c1` here?
Its activity increase over dofetilide control, less the hit threshold is -4% (inactive).

`O=c1c2c3c(sc2[nH]c(=S)n1Cc1ccco1)CCC3` was tested. Which activity increase over dofetilide control, less the hit threshold did it give?
The activity increase over dofetilide control, less the hit threshold was 18% (active).

Which activity increase over dofetilide control, less the hit threshold does the source give for `CCCNC(=O)N1CCN(S(=O)(=O)c2ccc(C)cc2)CC1` here?
Its activity increase over dofetilide control, less the hit threshold is -16% (inactive).

Which activity increase over dofetilide control, less the hit threshold does the source give for `C/C(=N/NC(=O)c1sc(NS(=O)(=O)c2ccccc2)nc1C)c1sc(N)nc1C` here?
The activity increase over dofetilide control, less the hit threshold was -15% (inactive).

Which activity increase over dofetilide control, less the hit threshold does the source give for `O=C1c2ccccc2C(=O)N1CCc1nc(-c2ccccn2)no1` here?
Its activity increase over dofetilide control, less the hit threshold is -12% (inactive).

`CCOc1ccc(-n2c(C)c(C(C)=O)c3cc(O)ccc32)cc1` was tested. Which activity increase over dofetilide control, less the hit threshold did it give?
The activity increase over dofetilide control, less the hit threshold was -14% (inactive).

How did the activity increase over dofetilide control, less the hit threshold turn out when `COc1ccc(NC(=O)C(=O)NNC(=O)COc2ccc(OC)cc2)cc1` was run?
The activity increase over dofetilide control, less the hit threshold was -12% (inactive).

How did the activity increase over dofetilide control, less the hit threshold turn out when `O=C(O)c1cc(-c2cccc([N+](=O)[O-])c2)n[nH]1` was run?
The activity increase over dofetilide control, less the hit threshold was -14% (inactive).

`CCOC(=O)c1cnc(-n2nc(C)cc2C)nc1Nc1cccc(C(=O)O)c1` was tested. Which activity increase over dofetilide control, less the hit threshold did it give?
Its activity increase over dofetilide control, less the hit threshold is -2% (inactive).

With `Nc1ncnc(NC2CCS(=O)(=O)C2)c1[N+](=O)[O-]` (centres undefined) as the compound, how does the activity increase over dofetilide control, less the hit threshold read?
Its activity increase over dofetilide control, less the hit threshold is -12% (inactive).

Which activity increase over dofetilide control, less the hit threshold does the source give for `CCC(C)C(NC(=O)C(C)NC(=O)CNC(=O)CNC(=O)OCc1ccccc1)C(=O)OC` (centres undefined) (Cbz-GGAI-OMe; configuration not given here) here?
The activity increase over dofetilide control, less the hit threshold was -22% (inactive).

`CC(NC(=O)c1ccc(Br)cc1)c1ccc2c(c1)CCCC2` (centres undefined) was tested. Which activity increase over dofetilide control, less the hit threshold did it give?
The activity increase over dofetilide control, less the hit threshold was 12% (active).

For `O=C(Nc1nnc(SCC(=O)N2CCCCC2)s1)C1CCCCC1`, which activity increase over dofetilide control, less the hit threshold is on record?
The activity increase over dofetilide control, less the hit threshold was -18% (inactive).

How did the activity increase over dofetilide control, less the hit threshold turn out when `CN(C(=O)CSc1ncnc2sc(-c3ccccc3)cc12)C1CCS(=O)(=O)C1` (centres undefined) was run?
Its activity increase over dofetilide control, less the hit threshold is 82% (active).

How did the activity increase over dofetilide control, less the hit threshold turn out when `COc1ccc(C(=O)NC(=S)N2CCC(C)CC2)cc1Br` was run?
The activity increase over dofetilide control, less the hit threshold was 26% (active).

`COC(=O)Oc1ccc(/C=C/C(=O)OC(C)C)cc1OC(=O)OC` was tested. Which activity increase over dofetilide control, less the hit threshold did it give?
The activity increase over dofetilide control, less the hit threshold was 2% (active).

`CCCn1c(SCC(N)=O)nc2c(c1=O)C1(CCCC1)Cc1ccccc1-2` was tested. Which activity increase over dofetilide control, less the hit threshold did it give?
The activity increase over dofetilide control, less the hit threshold was 2% (active).

`O=c1c(Cc2ccccc2)c(O)nc2n1CCCS2` was tested. Which activity increase over dofetilide control, less the hit threshold did it give?
Its activity increase over dofetilide control, less the hit threshold is -3% (inactive).

`COc1ccc(-c2csc(NC(=S)NC(=O)c3cccs3)n2)cc1OC` was tested. Which activity increase over dofetilide control, less the hit threshold did it give?
The activity increase over dofetilide control, less the hit threshold was -1% (inactive).

For `O=C(NC(=S)N1CCc2ccccc21)c1ccccc1`, which activity increase over dofetilide control, less the hit threshold is on record?
The activity increase over dofetilide control, less the hit threshold was 43% (active).

How did the activity increase over dofetilide control, less the hit threshold turn out when `S=c1nc(-c2ccccc2)[nH]c2ccc(Br)cc12` was run?
Its activity increase over dofetilide control, less the hit threshold is 95% (active).

With `CC(=O)c1ccc2c(c1)OCCOCCOCCO2` as the compound, how does the activity increase over dofetilide control, less the hit threshold read?
The activity increase over dofetilide control, less the hit threshold was -14% (inactive).

For `Cc1cccc(NC(=O)C(=O)NNC(=O)c2ccc(C(C)(C)C)cc2)c1`, which activity increase over dofetilide control, less the hit threshold is on record?
The activity increase over dofetilide control, less the hit threshold was 83% (active).

How did the activity increase over dofetilide control, less the hit threshold turn out when `Cc1ccc(C(=O)Nc2nc3ccccc3c(=O)s2)cc1` was run?
Its activity increase over dofetilide control, less the hit threshold is 53% (active).

For `C/C(=N\NC(=O)CSc1nc2ccccc2o1)c1ccc(O)cc1`, which activity increase over dofetilide control, less the hit threshold is on record?
The activity increase over dofetilide control, less the hit threshold was -15% (inactive).

Which activity increase over dofetilide control, less the hit threshold does the source give for `O=C(CC(=O)c1ccccc1O)c1cccc(F)c1` here?
Its activity increase over dofetilide control, less the hit threshold is -6% (inactive).

Which activity increase over dofetilide control, less the hit threshold does the source give for `CCCN(CCC)C(=S)NC(=O)c1ccc(Cl)cc1Cl` here?
Its activity increase over dofetilide control, less the hit threshold is 60% (active).

With `O=C(COc1ccccc1Cl)NC(=S)Nc1ccccc1N1CCCC1` as the compound, how does the activity increase over dofetilide control, less the hit threshold read?
The activity increase over dofetilide control, less the hit threshold was 15% (active).

Which activity increase over dofetilide control, less the hit threshold does the source give for `CC(=O)c1c(N)[nH]c(-c2ccccc2)nc1=S` here?
The activity increase over dofetilide control, less the hit threshold was 1% (active).

Which activity increase over dofetilide control, less the hit threshold does the source give for `Cc1ccc(S(=O)(=O)n2cnc3ccccc32)c(C)c1` here?
The activity increase over dofetilide control, less the hit threshold was -13% (inactive).

With `O=C(COc1ccc(Cl)cc1)NNC(=O)C(=O)NC1CCCCC1` as the compound, how does the activity increase over dofetilide control, less the hit threshold read?
The activity increase over dofetilide control, less the hit threshold was -9% (inactive).

Which activity increase over dofetilide control, less the hit threshold does the source give for `COc1ccc(Br)cc1CNc1ccccc1` here?
Its activity increase over dofetilide control, less the hit threshold is -21% (inactive).

For `Cc1ccc(-c2csc3nc[nH]c(=S)c23)cc1`, which activity increase over dofetilide control, less the hit threshold is on record?
The activity increase over dofetilide control, less the hit threshold was 45% (active).

With `CCC(c1nnc(SCC(=O)NCCc2ccc(Cl)cc2Cl)o1)N(C)C` (centres undefined) as the compound, how does the activity increase over dofetilide control, less the hit threshold read?
Its activity increase over dofetilide control, less the hit threshold is -16% (inactive).
